Screening results from PubChem BioAssay.
Compounds with a hit are over-represented: about 2.3% of the library has one in this group of screens.
CHO-K1 Ca antag – nonselective inhibitor or artifact in parental CHO-K1 cells | ATP-induced calcium, Fluo-8 fluorescence | inhibition, % at 3 µM | actives 0.6% (n = 360,000) | AID 602250;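 active means inhibition above a per-plate cutoff, the plate's mean sample inhibition plus 3 SD, cut at about 24% in these data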;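 further: 0% = DMSO plus EC80 ATP and 100% = DMSO alone without ATP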
M1 ag – activates human CHRM1 receptor | P11229 | CHO-K1 hM1, Fluo-8 calcium fluorescence, agonist mode; 0% DMSO, 100% acetylcholine EC100 | activation, % at 3 µM | actives 0.33% (n = 360,000);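 active means activation above the run's mean compound activation plus 3 SD, cut at about 16% in these data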;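 further: peak over basal fluorescence ratio within a 140 s kinetic read after compound addition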
Target sequence (P11229 whole entry, looked up): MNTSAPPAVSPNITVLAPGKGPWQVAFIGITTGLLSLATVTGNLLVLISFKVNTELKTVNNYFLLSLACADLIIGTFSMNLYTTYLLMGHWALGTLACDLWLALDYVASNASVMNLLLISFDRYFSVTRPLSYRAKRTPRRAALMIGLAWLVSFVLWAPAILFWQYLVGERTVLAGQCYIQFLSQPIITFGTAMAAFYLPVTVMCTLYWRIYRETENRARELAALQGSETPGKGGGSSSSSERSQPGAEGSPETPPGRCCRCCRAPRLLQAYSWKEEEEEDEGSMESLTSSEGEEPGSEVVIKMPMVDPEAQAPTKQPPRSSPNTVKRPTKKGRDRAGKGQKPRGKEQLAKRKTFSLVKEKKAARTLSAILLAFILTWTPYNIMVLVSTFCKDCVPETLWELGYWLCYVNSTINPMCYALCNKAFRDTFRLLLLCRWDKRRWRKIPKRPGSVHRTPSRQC
CHO-K1 Ca ag – M1 agonist counterscreen hit in parental CHO-K1 cells. AID 602248. Fluo-8 calcium fluorescence; scaled to maximal ATP response, vehicle zero. activation, % at 3 µM. actives 0.48% (n = 360,000); in the data active means activation above about 15%;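 further: untransfected CHO-K1 host cells lacking M1 receptor as counterscreen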
CHRM1 PAM – potentiates human M1 receptor response to acetylcholine. activation, % at 3 µM. CHO-K1 hM1, Fluo-8 calcium fluorescence, ACh EC20; 0% = ACh EC20, 100% = maximal ACh. P11229. actives 0.088% (n = 360,000); in the data active means activation above about 19%, passing the limit was not always enough
CHRM1 antagonist – blocks human M1 muscarinic receptor | CHO-K1 hM1, Fluo-8 calcium fluorescence, ACh EC80 antagonist | inhibition, % at 3 µM | P11229 | actives 1.3% (n = 360,000);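 active means percent inhibition above its own plate's cutoff, namely the mean of that plate's compound wells plus 3 SD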;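 further: peak over basal fluorescence ratio during 140 s after agonist addition; 0% = ACh EC80 plus DMSO and 100% = DMSO alone without agonist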
CHO-K1 Ca PAM – counter-screen for M1 PAMs: effect in parental CHO-K1 cells | actives 0.02% (n = 360,000) | ATP EC20, Fluo-8 calcium fluorescence; 0% at ATP EC20, 100% at ATP max | AID 602247 | activation, % at 3 µM;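 active means activation above the run cutoff, the mean activation of all test compounds plus 3 SD, cut at about 40% in these data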;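 further: peak over basal fluorescence ratio in a 140 s read after ATP addition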
* hit, by the source's call.

SMILES	CHO-K1 Ca antag	M1 ag	CHO-K1 Ca ag	CHRM1 PAM	CHRM1 antagonist	CHO-K1 Ca PAM
CC(=O)c1ccc(N2CCN(C(=O)c3cccs3)CC2)c(F)c1	-7.4	-2.1	6.4	10.7	-18.3	11.5
O=C(NCc1ccco1)c1ccc(CN2CCOCC2)cc1	24.2*	-0.1	-0.3	-7.8	21.6	-7.5
COCCn1c(C)cc(C(=O)CSc2cc(C)c3ccc(OC)cc3n2)c1C	1.8	-5.1	2.4	-2.5	4.2	14.2
O=S(=O)(c1ccc2c(c1)OCCCO2)N1CCNCC1	-14.0	-5.3	0.4	9.0	-8.3	14.9
CCN(CC)C(=O)COc1coc(CN2CCN(c3ccccc3)CC2)cc1=O	-14.9	2.4	1.7	14.9	-4.7	17.4
CCN(CC)CCC=C(c1cccs1)c1cccs1	-7.3	-5.9	-0.5	-28.0	95.9*	2.1
O=C(c1cc(C2CC2)nn1-c1ccccc1)N1CCN(c2ccccn2)CC1	7.2	-7.7	1.2	-21.4	29.6*	7.8
Cc1oc(-c2ccccc2F)nc1CS(=O)(=O)CC(=O)NC1CCCC1	10.2	-0.8	6.5	-14.0	33.2*	-7.3
CCN(CCO)Cc1csc2ccccc12	-4.1	-0.5	0.0	8.8	-6.8	10.1
Cn1c(CCN2CCN(c3ccc(F)cc3)CC2)nc2cc(NC(=O)c3ccco3)ccc21	15.8	-7.2	0.1	-20.9	27.4*	-4.4
C=CCn1c(CCC(=O)Nc2ccc(C)c(Cl)c2)nnc1SCC(=O)Nc1ccccc1C	-1.1	-1.8	16.1*	0.9	7.3	6.6
N#Cc1c(N2CCSCC2)nsc1-c1ccccc1Cl	2.6	-5.2	0.5	0.3	-0.1	11.4
Cc1ccc(OCCC(=O)NNC(=O)c2ccccc2F)cc1	-12.3	-0.2	0.3	6.0	-7.0	14.3
CN(C)CCCOc1ccc2c(c1)Sc1ccccc1CC2=O	-1.5	24.2*	3.6	-0.5	-1.6	25.0
CC(C)CC1CCCCC1OC(=O)C[N+]1(C)CCCCC1 (stereo not drawn)	-11.4	-14.2	-0.1	-35.6	95.5*	16.2
Cc1cc(N2CCN(C(c3ccccc3)c3ccccc3)CC2)n2ncnc2n1	-5.0	-0.9	2.9	-13.0	29.9*	5.7
CC(OC(=O)c1cc(Br)ccc1O)C(=O)Nc1ccc(S(=O)(=O)N2CCCC2)cc1 (stereo not drawn)	8.2	2.1	7.3	-1.1	16.2	-30.2
COc1cccc(C(c2nnnn2C2CCCC2)N2CCN(C/C=C/c3ccccc3)CC2)c1OC (stereo not drawn)	-15.3	-5.8	-0.3	-25.2	53.6*	16.1
CCOC(=O)C1CCCN(C(=O)c2ccc(F)c(C)c2)CC1 (stereo not drawn)	-0.4	-5.5	0.7	11.7	-15.2	2.5
COCCCNc1ccn2nc(-c3ccc(Cl)cc3)cc2n1	24.1*	-0.7	1.6	5.9	-11.1	-4.3
O=C(NCC(c1ccccc1Cl)N1CCCC1)c1ccc(N2CCCC2=O)cc1 (stereo not drawn)	-5.0	-8.4	0.0	-24.7	55.7*	-0.9
O=C(Nc1nc2ccc(F)cc2s1)C1CCN(S(=O)(=O)c2cc([N+](=O)[O-])ccc2Cl)CC1	31.6*	-9.1	6.8	-21.8	32.4*	1.5
O=C(NC(=S)NNC(=O)c1ccc(Cl)cc1Cl)c1cccnc1	10.8	-2.7	0.4	0.6	1.6	-4.7
COc1ccc(NC(=O)N(C)C[C@@H]2Oc3ccc(NC(=O)NC(C)C)cc3CC(=O)N([C@H](C)CO)C[C@@H]2C)cc1	-6.5	-2.9	0.2	10.3	-6.6	7.6
O=C(CNCc1ccc(Cl)cc1)Nc1cc(S(=O)(=O)N2CCCC2)ccc1Cl	-21.2	-3.1	3.8	2.5	-7.1	12.2
O=C(NC1CCCCC1)Sc1ccc(Cl)cc1	23.8*	-0.6	0.0	4.3	-2.3	-4.5
COc1cc(/C=N/N=C2/NC(=O)C(Cc3ccccc3)S2)ccc1O (stereo not drawn)	4.7	0.8	24.5*	6.9	0.5	18.0
